Assay [1] concerns the target Albumin (Bos taurus) (UniProt P02769). As to the kind of experiment: bovine serum albumin binders on microarray, profiling panel, artefact control for SMM control protein annotation, biochemical, small-molecule microarray, Alexa647 label, 635/667 nm fluorescence (AID 1118).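 Note: score merges 667 nm emission intensity and signal-to-noise per printed compound spot.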 To be noted: BSA-A647 binding, fluorescence 635 nm, higher = more signal.
Assay [2] in a line: small-molecule microarray binders of probe aXIP, primary screen, biochemical, NeuroSMM set, 635/667 nm fluorescence (AID 1119).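 Note: probe is the protein aXip251-270 applied at 1 µg/mL to compound-printed slides; binding of probe to printed compounds measured as 667 nm fluorescence plus signal to noise.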 Particulars: higher = more signal, called active from +8 up or from −8 down.
A short description of assay [3]: small-molecule binders of probe aNOTCH3, primary screen, biochemical, small-molecule microarray, 635/667 nm fluorescence (AID 1120).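 Note: probe is a biotin-tagged antibody raised against NOTCH3 rather than NOTCH3 protein; score merges spot fluorescence near 667 nm with spot signal to noise.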 To be noted: higher = more signal.
Assay [4] in a line: small-molecule binders of probe aNOTCH2, primary screen, biochemical, small-molecule microarray, 635/667 nm fluorescence (AID 1121).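 Note: score merges feature fluorescence read at 667 nm with its signal to noise.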 Particulars: higher = more signal.
Assay [5] addresses Carbonic anhydrase 2 (Homo sapiens) (UniProt P00918). As to the kind of experiment: CAII small-molecule binders, profiling panel, biochemical, small-molecule microarray, Alexa647-labelled CAII (AID 1122). To be noted: CAII-A647 binding fluorescence, higher = more signal.
Assay [6] is described as follows: COS7 lysate on small-molecule microarray, probe aHis, 635 nm (AID 1123).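 Note: z-score combines 667nm fluorescence intensity with signal-to-noise per printed compound spot.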 Particulars: COS7 cell lysate, fluorescence, higher = more signal.
Assay [7] can be described thus: compound binding in COS7 lysate, probe aLAP1, primary screen, cell lysate, small-molecule microarray (AID 1124).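 Note: lysate comes from COS7 cells expressing LAP1 and is applied at 0.3 µg/mL; score merges spot fluorescence near 667 nm with signal-to-noise over triplicate slides.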 Particulars: probe aLAP1, fluorescence, higher = more signal.
Assay [8] has as its system Sam68 (KHDRBS1). As to the kind of experiment: Sam68 small-molecule binders, primary screen, biochemical, small-molecule microarray, 635 nm fluorescence (AID 1125).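 Note: score merges 667 nm channel intensity with signal to noise over triplicate slides.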 To be noted: small-molecule microarray binding, higher = more signal.
The test system of assay [9] is Chordin-like protein 2 (CHRDL2). Put plainly: CHRDL2 small-molecule binders, primary screen, biochemical, small-molecule microarray, 635 nm fluorescence (AID 1126).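 Note: printed compound slides probed with Chrdl2 protein at 4 µg/mL for 1 h at 4 C; score merges 667 nm emission intensity with signal to noise over three replicate slides.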 Particulars: small-molecule microarray binding, fluorescence 635 nm; higher = more signal.
The target in assay [10] is Concanavalin-A (Canavalia ensiformis) (UniProt P02866). As to the kind of experiment: ConA small-molecule binders, primary screen, artefact control for SMM control protein annotation, biochemical, small-molecule microarray, Alexa647 label, 635 nm (AID 1127).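 Note: z combines 667 nm emission intensity with signal-to-noise across three replicate slides.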 To be noted: ConA-A647 binding fluorescence, higher = more signal.
Sequence of Concanavalin-A (Canavalia ensiformis) (P02866 whole entry, looked up): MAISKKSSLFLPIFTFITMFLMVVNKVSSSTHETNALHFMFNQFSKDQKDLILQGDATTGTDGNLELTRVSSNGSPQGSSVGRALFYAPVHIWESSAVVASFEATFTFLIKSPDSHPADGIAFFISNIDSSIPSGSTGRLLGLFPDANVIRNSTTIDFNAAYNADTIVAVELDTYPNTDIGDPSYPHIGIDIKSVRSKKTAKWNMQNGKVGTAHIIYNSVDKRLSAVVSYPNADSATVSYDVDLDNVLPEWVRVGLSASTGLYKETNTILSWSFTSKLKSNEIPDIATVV

Calls of active or inactive are those of the source.

Sequence of Albumin (Bos taurus) (P02769 whole entry, looked up): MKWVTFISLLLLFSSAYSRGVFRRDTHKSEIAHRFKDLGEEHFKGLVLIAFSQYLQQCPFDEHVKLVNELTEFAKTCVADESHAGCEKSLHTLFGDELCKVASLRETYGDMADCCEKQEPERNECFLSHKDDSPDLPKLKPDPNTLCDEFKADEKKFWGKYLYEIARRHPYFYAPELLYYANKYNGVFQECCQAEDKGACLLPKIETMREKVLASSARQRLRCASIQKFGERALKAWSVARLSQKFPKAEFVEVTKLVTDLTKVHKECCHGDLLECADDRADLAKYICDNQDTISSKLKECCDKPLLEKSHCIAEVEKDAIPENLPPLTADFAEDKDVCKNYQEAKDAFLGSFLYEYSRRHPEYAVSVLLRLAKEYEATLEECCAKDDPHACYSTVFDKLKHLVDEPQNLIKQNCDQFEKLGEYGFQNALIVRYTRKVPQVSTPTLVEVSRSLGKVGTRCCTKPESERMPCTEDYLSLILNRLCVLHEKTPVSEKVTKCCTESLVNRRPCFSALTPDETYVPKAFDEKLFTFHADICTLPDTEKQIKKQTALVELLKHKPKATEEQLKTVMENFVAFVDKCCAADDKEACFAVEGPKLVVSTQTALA

As for `C=CCNC(=O)[C@@H]1[C@H]2C(=O)O[C@H](c3ccccc3)[C@H](c3ccccc3)N2[C@H](c2ccc(OCCO)cc2)[C@@]12C(=O)Nc1ccc(C#CC3(O)CCCCCC3)cc12`, the composite z-score in assay [1] was 0.692; in [3] it was 0.13; in assay [4], -0.11; in [5], 0.42; in assay [6] it was 1.86; in assay [7] it was 0.637. Further, the composite z-score in assay [8] is 1.3; in assay [9], 0.253; in [10], 1.19. Further, the composite Z-score in [2] is -0.058 (inactive).

`COC(=O)[C@@]1(Cc2ccc(F)cc2)[C@H]2c3cc(C(=O)N(C)C)n(CCc4ccc(O)c(O)c4)c3C[C@H]2CN1C(=O)c1ccccc1`: the composite z-score in assay [1] turned out to be 0.508; in assay [3], 0.0807; in [4] it was 0.256; in [5], 0.863; in assay [6], 3.26; in assay [7], 0.541. In addition, the composite z-score is 0.0409 in assay [8], -0.938 in assay [9] and 0.227 in [10]. Further, the composite Z-score in assay [2] is 0.964 (inactive).

With `CN1C(=O)[C@@H]2[C@@H](CC(COc3ccccc3)=C3[C@@H](CCc4ccccc4)OB(O)C[C@@H]32)C1=O`, the composite z-score was -0.062 in assay [1]; 0.135 in assay [3]; -0.0073 in assay [4]; 0.229 in [5]; 0.71 in assay [6]; 0.809 in assay [7]. Moreover, the results for the composite z-score in [8], in assay [9] and in [10] were 0.31, -0.102 and -0.0514, respectively. In [2], the composite Z-score is 0.581 (inactive).

As for `N#Cc1ccc(NN2C(C(O)C3CC=CCC3)C=CC3C(=O)N(c4ccccc4)C(=O)C32)cc1` (stereo not given), the composite z-score in [1] was 1.03; in assay [3], 0.106; in assay [4], -0.0037; in assay [5], 0.486; in assay [6] it was 3.13; in assay [7], 0.452. The results for the composite z-score in assay [8], in assay [9] and in [10] were 1.32, 0.0572 and 1.14, respectively. For the same compound, the composite Z-score in assay [2] is -0.098 (inactive).

Regarding `C=C(CCCC)/C(=C/C[C@H](OC(=O)c1ccncc1)c1ccccc1OCCO)c1cc(C(=O)OC)ccc1OC`, the composite z-score in [1] was -0.172; in assay [3] it was -0.0362; in assay [4], -0.145; in [5], 0.63; in [6], 1.2; in assay [7], 0.127. Besides, the composite z-score in assay [8] was 1.05; in [9], 0.647; in assay [10] it was 0.749. Moreover, in assay [2], the composite Z-score was -0.0743 (inactive).

With `NC(=O)NCC#Cc1ccc2c(c1)[C@]1(C(=O)N2)[C@H](c2ccc(OCCO)cc2)N2[C@H](c3ccccc3)[C@H](c3ccccc3)OC(=O)[C@H]2[C@@H]1C(=O)O`, the composite z-score in assay [1] was 0.544; in assay [3] it was -0.0918; in [4], -0.132; in assay [5], 0.256; in assay [6] it was 0.157; in assay [7], -0.23. For the same compound, the composite z-score in [8] is -0.761; in assay [9] it was -0.736; in assay [10], 1.04. Moreover, in assay [2], the composite Z-score is 0.196 (inactive).

For `O=C1NC(=O)C2C1C=CC(C(O)c1ccc([N+](=O)[O-])cc1)N2Nc1ccccn1` (stereo not given), the composite z-score in [1] was -0.494; in assay [3], -0.173; in assay [4], -0.0843; in [5], 0.265; in assay [6] it was 0.555; in assay [7], 0.0223. Besides, the composite z-score is -0.413 in assay [8], 0.472 in assay [9] and -0.257 in assay [10]. In addition, the composite Z-score in [2] is -0.267 (inactive).

With `CCOC(=O)C[C@H]1[C@H](OC(=O)Cc2ccc3c(c2)OCO3)[C@@H](NC(=O)c2ccc3ccccc3n2)c2cc(OCCCO)ccc2N1C(=O)Cc1ccc(OC)cc1`, the composite z-score in assay [1] was 0.635; in assay [3], 0.169; in [4], -0.0286; in assay [5], 0.276; in [6], 0.654; in [7] it was 0.0887. In addition, the values for the composite z-score in assay [8], in assay [9] and in assay [10] were 0.91, -0.17 and 0.774, respectively. Besides, the composite Z-score in assay [2] was 0.378 (inactive).

On to `CC(C)C(=C=CC[C@H](O)c1ccccc1OCCO)C[C@H](O)COCc1ccccc1`, for which the composite z-score in assay [1] is 0.435; in [3] it was -0.122; in assay [4], -0.172; in [5], 0.736; in [6] it was 1.08; in [7], 0.565. The composite z-score was 0.24 in assay [8], -0.163 in assay [9] and 0.377 in [10]. In addition, in assay [2], the composite Z-score was -0.392 (inactive).

As to `NC(=O)N1C(=O)C2C(C1=O)C1C=C(CCCO)C2C(c2ccc(CN3CCCC3)cc2)N1Cc1cc2c(cc1Br)OCO2` (stereo not given), the composite z-score in assay [1] is -0.939; in assay [3], -0.323; in assay [4], -0.117; in [5] it was 0.339; in [6], 0.344; in assay [7] it was 0.117. Further, the values for the composite z-score in assay [8], in assay [9] and in assay [10] were -0.312, 0.192 and -0.129, respectively. The composite Z-score in [2] is -0.328 (inactive).

The values are drawn from PubChem BioAssay.
